# Screening results from PubChem.
# The list is not random: actives were taken first. Their share in the collection is about 4.7%.
# D1 antag: human D1 dopamine receptor antagonism | P21728 | HEK293 TREx D1 cells, calcium flux, dopamine EC80; active compounds read low | activity change, negative = inhibition, % at 10 µM | 360,000 compounds, 3.2% hits; in the data active means activity change below about -30%; further: on the % scale 0 is the no-effect control and ±100 the full control effect
#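 Allosteric or orthosteric antagonism assessed as attenuation of the calcium response to EC80 dopamine, added 180 s after compound, in induced HEK293 Trex D1 cells loaded with no-wash calcium dye.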
# TRHR ag: agonists of human TRH receptor. activation, % at 2 µM. 360,000 compounds, 0.18% hits. TRHR cells, calcium flux fluo-8, FDSS agonist mode. P34981. AID 493084; further: 0% is about no effect
# Target sequence (P34981 whole entry, looked up): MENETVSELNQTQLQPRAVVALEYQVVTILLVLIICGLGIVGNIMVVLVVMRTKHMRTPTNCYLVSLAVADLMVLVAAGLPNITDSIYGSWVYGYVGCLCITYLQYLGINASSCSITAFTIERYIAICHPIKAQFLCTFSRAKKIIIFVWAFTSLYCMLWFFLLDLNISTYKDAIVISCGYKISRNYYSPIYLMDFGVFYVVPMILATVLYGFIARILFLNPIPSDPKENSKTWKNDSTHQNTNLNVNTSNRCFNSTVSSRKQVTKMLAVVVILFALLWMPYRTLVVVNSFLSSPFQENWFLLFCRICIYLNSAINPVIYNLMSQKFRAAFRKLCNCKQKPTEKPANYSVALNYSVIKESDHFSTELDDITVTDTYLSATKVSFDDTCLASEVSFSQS
#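 TRHR-expressing cells, plated overnight in medium with 10% serum, were loaded with fluo-8 calcium dye at room temperature. After a 10 s baseline, library compound was pin-added and calcium release was recorded kinetically (ex 480/em 530) as agonist response.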
# TRHR enhancer: allosteric enhancers of human TRH receptor; TRHR cells, fluo-8 calcium fluorescence, EC20 TRH enhancement; enhancement, % at 2 µM; 360,000 compounds, 0.66% hits; in the data active means enhancement above about 30%; further: 0% is about no effect
#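 TRHR-expressing cells loaded with fluo-8 calcium dye were read kinetically (ex 480/em 530) during compound addition, then stimulated with an EC20 of TRH (10 nM final). Enhancement of the Gq-mediated intracellular calcium response was scored.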
# D1 PAM: human D1 dopamine receptor positive modulation. HEK293 TREx D1 cells, calcium flux, dopamine EC20 potentiation. potentiation, % at 10 µM. 360,000 compounds, 0.036% hits. AID 504651; in the data active means potentiation above about 30%; further: 0% is about no effect
# D1 ag: agonists of human D1 dopamine receptor | activation, % at 2 µM | HEK293 T-REx D1 cells, calcium flux, agonist mode | 360,000 compounds, 1% hits; further: 0% is about no effect
#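 Inducible HEK293 T-REx D1 cells, force-coupled to calcium signalling, were plated at 4000 cells/well with tetracycline and held overnight at 30 C. After no-wash calcium dye loading, compound-evoked calcium rise over 180 s flagged agonists.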
# * marks the source's active call; other numbers are inactive results; . = not tested or not shown. Unless noted, no stated cut-off is given here; in the data, active means activation above about 30%; inactive means the rest.
SMILES,D1 antag,TRHR ag,TRHR enhancer,D1 PAM,D1 ag
COc1cc(N)c(Cl)cc1C(=O)OCC(=O)Nc1cccnc1Cl,-4,0,4,-3,3
Cc1ccc(N2C(=O)N(CC(=O)N(C)Cc3ccccc3)C(=O)C2C)cc1 (stereo not drawn),-55*,0,11,-1,39*
Cc1cccc(N2CCN(C(=O)c3nn(C)c4c3CS(=O)(=O)c3ccccc3-4)CC2C)c1 (stereo not drawn),-6,0,-12,0,1
O=C(NCCC1=CCCCC1)c1ccc(Br)o1,6,0,-4,-7,0
Cc1cccc(C(=O)N2CCC(Cc3ccccc3)CC2)c1[N+](=O)[O-],-36*,0,9,-6,1
CCN(C(=O)Cn1nc(Cc2ccncc2)c2ccccc2c1=O)c1cccc(Cl)c1,-83*,-1,0,-2,0
COc1ccc(C(C(=O)NC2CCCC2)N(Cc2ccco2)C(=O)c2snc(C(N)=O)c2N)cc1OC (stereo not drawn),-33*,0,-3,-4,4
Cc1ccccc1Cn1c(CN2CCC(C(=O)NCCc3ccccc3)CC2)cc2ccccc21,-2,1,2,-2,7
CCc1ccccc1OCC(=O)Nc1cccc(S(=O)(=O)N2CCCC2)c1,-30*,0,-6,2,13
COc1cc(CNn2cnnc2)ccc1OCC(=O)NC(C)(C)C,-79*,0,5,-4,2
Cc1ccc(NC(=S)N/N=C2/CCCCc3ccccc32)cc1,-6,0,-3,-1,1
CC(C)(C)NC(=O)c1cc(-c2ccccc2)n[nH]1,-32*,-1,-8,-7,4
CC(C)c1ccc(/C=C2\Oc3c(ccc(O)c3CN3CCN(C)CC3)C2=O)cc1,-9,12,9,0,68*
CC(C)S(=O)(=O)N1CCN(c2ccnc3cc(Cl)ccc23)CC1,5,0,-3,-1,9
O=C(NCCCN1CCN(c2cccc(Cl)c2)CC1)C1CCC(=O)N1Cc1ccccc1Cl (stereo not drawn),-38*,0,-4,-10,11
CN1CCN(CC#CC(C)(O)C2CC3C=CC2C3)CC1 (stereo not drawn),-74*,0,4,-1,4
Cc1ccccc1NC(=O)/C(C#N)=C/c1ccc(Cl)cc1Cl,3,2,4,-1,0
O=C(COc1ccc2c3c(c(=O)oc2c1)CCCC3)NCCN1CCOCC1,-12,0,13,-3,2
CC(=O)c1cccc(CN2CCCC(C(=O)Nc3cccc(-n4cccn4)c3)C2)c1 (stereo not drawn),2,0,-5,-5,7
CC1CC(C)CN(CCCNC(=O)c2nn(C)c3c2CS(=O)(=O)c2ccccc2-3)C1 (stereo not drawn),-42*,0,4,0,-1
COc1cccc(C(=O)Nc2ccc(N3CCN(Cc4ccccc4)CC3)cc2)c1,-3,2,2,-7,3
CC(C)Oc1ccc(C(=O)Nc2cc(S(=O)(=O)N3CCOCC3)ccc2N2CCOCC2)cc1,-40*,-1,4,-1,1
COC(=O)c1ccccc1NC(=O)N1CCN(c2ccc(F)cc2)CC1,-12,0,15,-1,5
O=C1CC(N2CCN(c3cccc(C(F)(F)F)c3)CC2)C(=O)N1c1ccccc1F (stereo not drawn),4,1,6,-3,2
Cn1ccnc1SCC(=O)Nc1cccc2ccccc12,-34*,0,-8,-7,2
SMILES,D1 antag,TRHR ag,TRHR enhancer,D1 PAM,D1 ag
Cc1ccc(CCNC(=O)c2nn(C)c3c2CSc2ccccc2-3)cc1,5,0,-1,0,1
O=C(CC(=O)N/N=C/c1c(Cl)cccc1Cl)NCc1cccnc1,-10,-1,10,-3,1
O=C1NC(=S)S/C1=C/c1ccc(OC(=O)c2ccco2)cc1,-30*,-1,0,-7,11
CCOC(=O)CSc1nnc(CNc2ccc(Cl)cc2)n1-c1ccccc1,-52*,0,18,0,7
COc1ccc(N(C(=O)c2snc(C(N)=O)c2N)C(C(=O)NCC2CCCO2)c2ccc3ncccc3c2)cc1OC (stereo not drawn),-3,0,12,4,4
COc1cccc(NC(=O)C(=O)NCCc2csc(-c3ccc(C)cc3)n2)c1,8,0,1,-5,11
COc1ccc(OC(C)C(=O)Nc2cccc(OC)c2)cc1 (stereo not drawn),-6,-3,-5,-2,11
Cc1cccc(-c2nc3ccccc3n2Cc2ccccc2)c1,-49*,-1,-5,0,53*
